Measurements as given in PubChem BioAssay (NCI).
The panel holds about 83,000 compounds, 20% with a hit somewhere; the sample as a whole holds those more often.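 Compound tested at a single concentration for 48 hours in 96-well plates; a percent growth value below 10 was scored as active.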 Activity calls are given as the source filed them.

Test system: IGROV1 ovarian
Test: NCI-60 one-dose screen, 48 h (100 = growth as untreated, 0 = no growth, -100 = all killed)
Details: 10 µM
Method: Growth inhibition of the IGROV1 human tumor cell line is measured as a screen for anti-cancer activity. Cells are grown in 96 well plates and exposed to the test compound for 48 hours. Compounds are tested at a single concentration, which is 10^-5 M for most compounds. The reported endpoint is percent growth (GI% or GIPRCNT), where numbers from 0 - 100% represent growth inhibition, and numbers from -100% - 0 represent cell death. For example, a value of 40 represents 60% growth inhibition. A value of 0 means no net growth occurred over the course of the experiment. A value of -40 indicates 40% of cells at the beginning of the experiment died by the end of the experiment. A value of -100 means all cells are dead at the end of the experiment.
NCI-60 Human Tumor Cell Lines Screen was performed using the standard one-dose NCI protocol, which is described in more detail at https://dtp.cancer.gov/discovery_development/nci-60/default.htm.
Compounds with GIPRCNT values below 10 were considered active. Activity score was based on GIPRCNT using the following formula: […]
Score is 0 for GIPRCNT values of 100 or above, 50 for GIPRCNT values of 0, and 100 for GIPRCNT values of -100.

SMILES | growth
CC1=C(CCC=NNC(N)=O)C2=C(C)C3(CC3)[C@@](C)(O)C(=O)C2=C1 | -34% (active)
COC(=O)c1ccc(-n2cc(CCCN(CCNc3ccnc4cc(Cl)ccc34)C(=O)CCC(=O)O[C@@H]3O[C@@H]4OC5(C)CC[C@H]6[C@H](C)CC[C@@H]([C@H]3C)[C@@]46OO5)nn2)cc1 | 40.4% (inactive)
CC12CCC3(CCC(=O)NCCCNc4ccnc5cc(Cl)ccc45)[C@@](C)(OO[C@]3(C)O1)O2 | -23.3% (active)
CC[C@]12C=CCN3CC[C@@]4(c5ccc(OC)cc5N(C)[C@H]4[C@@](O)(C(=O)OC)[C@@H]1OC(=O)CCC[P+](c1ccc(F)cc1)(c1ccc(F)cc1)c1ccc(F)cc1)[C@@H]32 | -15% (active)
CC(=O)Oc1ccccc1C(=O)NC([Se])=NC1CCCCC1 | -46% (active)
O=C(/C=C/c1ccc(Br)cc1)c1nc2ccccc2n1Cc1ccc(Br)cc1 | -18% (active)
C[C@H]1[C@@H](Oc2ccc(-c3cn(-c4ccnc5cc(Cl)ccc45)nn3)cc2)O[C@@H]2OC3(C)CC[C@H]4[C@H](C)CC[C@@H]1[C@@]24OO3 | 34.3% (inactive)
O=C(/C=C/c1ccc(Cl)cc1Cl)c1nc2ccccc2n1Cc1ccc(F)cc1 | 47% (inactive)
O=C(/C=C/c1ccc(Cl)cc1Cl)c1nc2ccccc2n1Cc1ccc(Br)cc1 | 68.4% (inactive)
O=C(/C=C/c1ccccc1Cl)c1nc2ccccc2n1Cc1ccc(F)cc1 | -78.1% (active)
O=C(/C=C/c1ccc(F)cc1)c1nc2ccccc2n1Cc1ccc(F)cc1 | 14.9% (inactive)
CC1=C(C=O)C2=C(C)C3(CC3)[C@@](C)(O)C(=O)C2=C1 | 53.6% (inactive)
Cc1ccc2[nH]c(=S)n(-c3ccc(F)cc3)c(=O)c2c1 | 106% (inactive)
COP(=O)(CC(F)(F)C(F)(F)F)OC | 50.2% (inactive)
COc1cc(OC)c(/C=C/C(=O)c2nc3ccccc3n2Cc2ccc(F)cc2)c(OC)c1 | 101% (inactive)
CC(=O)Oc1ccccc1C(=O)[Se]C(=NC(C)C)NC(C)C | -89.8% (active)
O=C(NC([Se])=NC1CCCCC1)c1ccc2c(c1)OCO2 | 43.6% (inactive)
C#CC[Se]C(=O)c1ccc(C(=O)[Se]CC#C)s1 | 85.5% (inactive)
COC(=O)CCn1c(-c2ccc(-n3cc(-c4ccc(O[C@H]5O[C@@H]6OC7(C)CC[C@H]8[C@H](C)CC[C@@H]([C@H]5C)[C@@]68OO7)cc4)nn3)cc2)nc2ccccc21 | 21.7% (inactive)
CC12OOC(C)(OO1)C2CCC(=O)NCCCNc1ccnc2cc(Cl)ccc12 (stereo not given) | 67.1% (inactive)

SMILES | growth
CC[C@]12C=CCN3CC[C@@]4(c5ccc(OC)cc5N(C)[C@H]4[C@@](O)(C(=O)OC)[C@@H]1OC(=O)CCC[P+](c1ccc(C)cc1)(c1ccc(C)cc1)c1ccc(C)cc1)[C@@H]32 | -89.5% (active)
COCCOCCOCCOc1ccc(-n2cc(CCCN(CCNc3ccnc4cc(Cl)ccc34)C(=O)CCC(=O)O[C@@H]3O[C@@H]4OC5(C)CC[C@H]6[C@H](C)CC[C@@H]([C@H]3C)[C@@]46OO5)nn2)cc1 | 44.8% (inactive)
COc1cc(OC)c(S(=O)(=O)N(CCCl)CCCl)cc1C(=O)/C=C/c1ccc(C)cc1 | 86.8% (inactive)
CC[C@]12C=CCN3CC[C@@]4(c5ccc(OC)cc5N(C)[C@H]4[C@@](O)(C(=O)OC)[C@@H]1OC(=O)CCCC[P+](C1CCCCC1)(C1CCCCC1)C1CCCCC1)[C@@H]32 | -84.7% (active)
COC(=O)C[C@](O)(CCCC(C)C)C(=O)O[C@H]1C(OC)=C[C@@]23CCCN2CCc2cc4c(cc2[C@@H]13)OCO4 | 8.76% (active)
N#C[Se]CC(=O)Nc1cccc(C(F)(F)F)c1 | -64.5% (active)
O=C([Se]C1C=CCCC1)c1ccc(C(=O)[Se]C2C=CCCC2)s1 (stereo not given) | -90.4% (active)
O=C(/C=C/c1cccc(Br)c1)c1nc2ccccc2n1Cc1ccc(Br)cc1 | -8.02% (active)
COc1cc2cc(C(=O)N3C[C@@H](CCl)c4c3cc(OC(=O)N3CCN(C(=O)CCC(=O)N5CCN(C)CC5)[C@@H]5CSSC[C@@H]53)c3ccccc43)[nH]c2c(OC)c1OC | -50.7% (active)
O=C(/C=C/c1ccco1)c1nc2ccccc2n1Cc1ccc(Br)cc1 | 31.6% (inactive)
C[C@H]1[C@H](OC(=O)CCC(=O)N(CCCc2cn(-c3ccc([N+](=O)[O-])cc3)nn2)CCNc2ccnc3cc(Cl)ccc23)O[C@@H]2OC3(C)CC[C@H]4[C@H](C)CC[C@@H]1[C@@]24OO3 | 44.9% (inactive)
COc1ccc(/C=C/C(=O)c2nc3ccccc3n2Cc2ccc(Br)cc2)cc1 | 65.8% (inactive)
O=C(/C=C/c1ccccc1)c1nc2ccccc2n1Cc1ccc(Br)cc1 | -57.8% (active)
CC[C@@]12CC(C(=O)OC)=C3Nc4cc5c(cc4[C@@]34CCN(C[C@H]3O[C@H]31)[C@@H]24)[C@@H]1[C@H](O5)[C@@H](O)[C@@]2(CC)CC(C(=O)OC)=C3Nc4cc(OC)ccc4[C@@]34CCN1[C@@H]24 | 2.51% (active)
CC[C@]12C=CCN3CC[C@@]4(c5ccc(OC)cc5N(C)[C@H]4[C@@](O)(C(=O)OC)[C@@H]1OC(=O)CCCC[P+](c1ccc(OC)cc1)(c1ccc(OC)cc1)c1ccc(OC)cc1)[C@@H]32 | -92% (active)
COC(=O)C[C@](O)(CCC(C)C)C(=O)O[C@@H]1C(OC)=C[C@]23CCCN2CCc2cc4c(cc2[C@H]13)OCO4 | -29.3% (active)
C=CCN=C([Se])NC(=O)c1ccc2c(c1)OCO2 | 75.6% (inactive)
C#CC[Se]C(=O)c1ccc2n[se]nc2c1 | 77.7% (inactive)
CC[C@]12C=CCN3CC[C@@]4(c5ccc(OC)cc5N(C)[C@H]4[C@@](O)(C(=O)OC)[C@@H]1OC(=O)CCC[P+](C1CCCCC1)(C1CCCCC1)C1CCCCC1)[C@@H]32 | -85.9% (active)
COC(=O)C[C@](O)(CCC(C)C)C(=O)O[C@H]1C(OC)=C[C@@]23CCCN2CCc2cc4c(cc2[C@@H]13)OCO4 | -19.3% (active)
